# Records with an inconclusive call do not appear. The source made the active and inactive calls. Cut-off read from the data, not from the text of the source, unless noted: active = inhibition above about 80%; inactive = the rest.
# Columns and labels:
# [1] = viability loss in pontine glioma line – cell-based, SU-DIPG-XIII, MIPE5.0, CellTiter-Glo, qHTS, dose response (AID 1347064; cut-off not given, nearly all actives have AC50 up to about 23 µM;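 for AC50: cells exposed to compound for 48 hours before the viability read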); settings: CellTiter-Glo ATP luminescence
# [2] = viability loss in pontine glioma line – cell-based, SU-DIPG-XXV, MIPE5.0, CellTiter-Glo, qHTS, dose response (AID 1347065; cut-off not given, nearly all actives have AC50 up to about 26 µM;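 note: cells exposed to compound for 48 hours before ATP readout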); settings: CellTiter-Glo ATP luminescence
# [3] = JHH-DIPG-1 glioma cell viability, MIPE5.0 library, CellTiter-Glo luminescence, qHTS (AID 1347067; cut-off not given, nearly all actives have AC50 up to about 26 µM;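 note: cells exposed to compound for 48 hours before readout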); settings: JHH-DIPG-1 glioma viability, CellTiter-Glo ATP luminescence
# [4] = growth inhibition of DIPG cells – cell-based, MIPE5.0 library, qHTS (AID 1347068; cut-off not given, nearly all actives have IC50 up to about 30 µM); settings: SU-DIPG-XXV viability
# [5] = biological target: ATP-dependent translocase ABCB1 (Homo sapiens) (UniProt P08183); assay: P-glycoprotein substrate transport blockade – cell-based (AID 377; in the data active = fluorescence slope change above about 50%); settings: MDR1-expressing cells, fluorescent substrate accumulation slope; stronger effect = higher value; concentration not given here
# [6] = biological target: Mitogen-activated protein kinase 7 (Homo sapiens) (UniProt Q13164); assay: Gal4-ERK5 driven luciferase induction – cell-based, HTS, primary screen (AID 1508626;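 active = luciferase signal above three times the same-plate solvent-only control wells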;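 note: luciferase driven by Gal4-ERK5 fusion binding five Gal4 sites before minimal TATA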); settings: HeLa Gal4-ERK5 transactivation, 18 h, at 5 µM, stronger effect = higher value
# [7] = galactose survival enhancers in mitochondrial complex I cybrids – cell-based, galactose medium, ATP luminescence, primary screen (AID 1645843;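 active = z-score of at least 1.8 in each of two replicates, scored against plate mean and spread of sample wells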;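 note: positive z means more ATP and so rescue of galactose-driven cybrid death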); settings: complex I mutant cybrid cells, 72 h, stronger effect = higher value
# [8] = viability loss in pontine glioma line – cell-based, JHH-DIPG-1, MIPE4.0, CellTiter-Glo, qHTS, dose response (AID 1347062; cut-off not given, nearly all actives have AC50 up to about 27 µM;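 for AC50: cells exposed to compound for two days before readout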); settings: JHH-DIPG-1 viability, CellTiter-Glo ATP luminescence
# [9] = viability loss in pontine glioma line – cell-based, SU-DIPG-IV, MIPE4.0, CellTiter-Glo, qHTS, dose response (AID 1347063; cut-off not given, nearly all actives have AC50 up to about 30 µM;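 note: compound exposure lasted 48 hours before the viability readout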); settings: CellTiter-Glo ATP luminescence
# [10] = growth inhibition of DIPG cells – cell-based, MIPE4.0 library, CellTiter-Glo luminescence, qHTS (AID 1347066; cut-off not given, nearly all actives have AC50 up to about 30 µM;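 note: cells exposed to compound for 48 hours before readout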); settings: SU-DIPG-VI viability, CellTiter-Glo ATP luminescence
# [11] = growth inhibition, single agents and combos, LFS_MB_1R, cell-based, cisplatin or BGB combos, synergistic combos for chromothripsis tumors (AID 1671452); settings: LFS_MB_1R medulloblastoma cells, stronger effect = higher value;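 note: cells exposed for 96 hours before readout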
# [12] = growth inhibition, single agents and combos, CRL2098, cell-based, BGB or cisplatin IC20 combos, synergistic combos for chromothripsis tumors (AID 1671454); settings: CRL2098 osteosarcoma cells, drug combinations, stronger effect = higher value;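 note: cells exposed for 96 h before readout; 0% = vehicle DMSO and 100% = killing by high DMSO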
# [13] = growth inhibition, single agents and combos, HD-MB03, cell-based, BGB or cisplatin IC20 combos, synergistic combos for chromothripsis tumors (AID 1671455; in the data active = inhibition above about 83%;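 note: 0% = vehicle DMSO and 100% = high DMSO as cytotoxic control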); settings: HD-MB03 medulloblastoma cells, stronger effect = higher value
# [14] = growth inhibition, single agents and combos, UWB1.289, cell-based, BGB or cisplatin combos, synergistic combos for chromothripsis tumors (AID 1671456); settings: UWB1.289 ovarian carcinoma cells, stronger effect = higher value;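 note: cells exposed to compound for four days; 0% = vehicle DMSO and 100% = killing by high DMSO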
# [15] = growth inhibition, single agents and combos, LFS_MB_2R, cell-based, cisplatin combos, synergistic combos for chromothripsis tumors (AID 1671457); settings: LFS_MB_2R medulloblastoma cells, stronger effect = higher value;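 note: cells exposed to compound for four days before readout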
# [16] = UWB1.289_BRCA1 ovarian cancer growth, cell-based, BGB or cisplatin combinations (AID 1671459); settings: UWB1.289 BRCA1 ovarian carcinoma, drug combinations, stronger effect = higher value
# [17] = drug combination toxicity in non-malignant astrocytes – cell-based, BGB or cisplatin IC20 combos, cytotoxicity control for chromothriptic childhood tumor combination screen (AID 1671460); settings: Human astrocytes, viability inhibition, drug combinations, at 0.5 µM, stronger effect = higher value;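 note: cells exposed to compounds for 96 hours before viability readout; 0% = vehicle and 100% = killing control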
# [18] = BT084 cell growth, single and combined drugs, ICGC_MB145, cisplatin and BGB IC40 combos (AID 1671461); settings: BT084 medulloblastoma cells, drug combinations, stronger effect = higher value;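 note: cells exposed to drugs for 96 hours; 0% = vehicle DMSO and 100% = high DMSO full killing control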
# [19] = RCMB18 cell growth, single agent and combined, cisplatin and BGB IC40 combos (AID 1671462); settings: RCMB18 medulloblastoma cells, stronger effect = higher value;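 note: cells exposed to compound for four days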
# [20] = CRL1545 cell growth, single agent and combined, cisplatin and BGB IC20 combos (AID 1671464); settings: CRL1545 osteosarcoma cells, stronger effect = higher value;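 note: cells exposed to compound for 96 hours before readout; 0% = vehicle DMSO and 100% = high DMSO killing control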
# [21] = measured here: combination with cisplatin, at 0.5 µM
# [22] = measured here: combination with cisplatin, at 5 µM
# Mitogen-activated protein kinase 7 (Homo sapiens), sequence (Q13164 whole entry, looked up, the tested form may be a part): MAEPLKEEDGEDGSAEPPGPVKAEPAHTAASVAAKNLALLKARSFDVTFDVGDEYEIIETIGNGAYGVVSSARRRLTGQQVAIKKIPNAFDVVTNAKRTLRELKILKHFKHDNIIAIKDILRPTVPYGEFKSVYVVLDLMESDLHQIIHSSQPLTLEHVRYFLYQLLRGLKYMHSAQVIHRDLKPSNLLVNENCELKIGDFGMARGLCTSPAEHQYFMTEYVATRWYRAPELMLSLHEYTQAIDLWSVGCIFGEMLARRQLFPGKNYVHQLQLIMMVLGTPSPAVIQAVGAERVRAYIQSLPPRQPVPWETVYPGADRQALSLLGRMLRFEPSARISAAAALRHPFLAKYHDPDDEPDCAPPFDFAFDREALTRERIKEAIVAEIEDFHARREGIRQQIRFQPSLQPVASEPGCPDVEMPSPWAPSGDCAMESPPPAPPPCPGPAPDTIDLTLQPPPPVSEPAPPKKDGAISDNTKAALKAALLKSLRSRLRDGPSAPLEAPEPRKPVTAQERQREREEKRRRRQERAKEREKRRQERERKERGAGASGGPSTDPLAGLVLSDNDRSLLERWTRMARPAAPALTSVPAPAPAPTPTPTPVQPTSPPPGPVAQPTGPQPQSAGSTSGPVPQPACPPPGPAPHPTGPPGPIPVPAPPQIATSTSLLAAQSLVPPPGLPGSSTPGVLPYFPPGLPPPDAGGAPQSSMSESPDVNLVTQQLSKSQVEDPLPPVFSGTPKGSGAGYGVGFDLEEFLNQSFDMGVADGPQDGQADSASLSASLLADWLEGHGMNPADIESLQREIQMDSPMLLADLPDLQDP
# ATP-dependent translocase ABCB1 (Homo sapiens), sequence (P08183 whole entry, looked up, the tested form may be a part): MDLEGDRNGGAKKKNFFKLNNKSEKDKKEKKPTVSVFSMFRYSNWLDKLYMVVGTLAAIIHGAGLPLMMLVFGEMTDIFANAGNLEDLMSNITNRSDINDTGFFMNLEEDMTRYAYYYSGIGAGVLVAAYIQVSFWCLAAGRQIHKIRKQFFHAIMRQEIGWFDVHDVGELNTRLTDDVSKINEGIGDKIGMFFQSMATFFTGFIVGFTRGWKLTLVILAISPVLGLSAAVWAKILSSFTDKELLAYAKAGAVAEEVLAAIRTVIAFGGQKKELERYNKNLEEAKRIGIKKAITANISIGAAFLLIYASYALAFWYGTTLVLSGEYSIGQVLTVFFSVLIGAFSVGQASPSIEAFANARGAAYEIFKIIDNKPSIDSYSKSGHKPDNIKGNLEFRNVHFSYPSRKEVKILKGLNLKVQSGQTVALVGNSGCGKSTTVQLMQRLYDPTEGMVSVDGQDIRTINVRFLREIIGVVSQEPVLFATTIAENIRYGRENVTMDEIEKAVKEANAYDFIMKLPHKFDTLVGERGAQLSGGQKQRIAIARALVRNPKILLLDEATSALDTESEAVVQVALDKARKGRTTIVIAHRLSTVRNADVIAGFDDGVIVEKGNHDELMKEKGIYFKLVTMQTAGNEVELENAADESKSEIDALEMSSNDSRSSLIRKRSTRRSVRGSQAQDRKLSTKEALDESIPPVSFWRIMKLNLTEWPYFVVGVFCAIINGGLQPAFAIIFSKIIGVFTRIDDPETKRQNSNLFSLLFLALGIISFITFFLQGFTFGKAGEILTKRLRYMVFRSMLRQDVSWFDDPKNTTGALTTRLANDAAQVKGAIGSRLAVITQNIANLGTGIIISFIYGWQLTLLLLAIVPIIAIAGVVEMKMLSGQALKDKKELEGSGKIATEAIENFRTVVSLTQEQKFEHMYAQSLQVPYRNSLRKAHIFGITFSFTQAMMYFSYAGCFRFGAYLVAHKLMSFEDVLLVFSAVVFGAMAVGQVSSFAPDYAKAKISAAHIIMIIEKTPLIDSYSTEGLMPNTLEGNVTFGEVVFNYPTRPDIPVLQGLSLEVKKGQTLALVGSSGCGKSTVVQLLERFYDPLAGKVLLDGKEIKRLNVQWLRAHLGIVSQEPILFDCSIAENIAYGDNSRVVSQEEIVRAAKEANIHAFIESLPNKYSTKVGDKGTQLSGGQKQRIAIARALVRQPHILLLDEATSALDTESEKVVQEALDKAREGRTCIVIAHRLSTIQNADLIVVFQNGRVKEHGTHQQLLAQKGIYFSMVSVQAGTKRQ
structure (smiles),measurement,setting,value
O=C(O)[C@H](O)[C@@H](O)[C@H](O[C@@H]1O[C@H](CO)[C@H](O)[C@H](O)[C@H]1O)[C@H](O)CO,outcome,[1],inactive
same,outcome,[2],inactive
same,outcome,[3],inactive
same,outcome,[4],inactive
CC(=O)c1ccc2c(c1)N(CCCN(C)C)c1ccccc1S2,fluorescence slope change,[5],72% (active)
same,luciferase signal,[6],32 AU (inactive)
same,z-score,[7],-0.995 (inactive)
Clc1ccc(Cn2c(CN3CCCC3)nc3ccccc32)cc1,fluorescence slope change,[5],82.8% (active)
same,outcome,[3],inactive
same,outcome,[4],inactive
same,luciferase signal,[6],56 AU (inactive)
same,z-score,[7],-1.35 (inactive)
Cc1nc(Nc2ncc(C(=O)Nc3c(C)cccc3Cl)s2)cc(N2CCN(CCO)CC2)n1,AC50,[8],16.6 µM (active)
same,AC50,[9],16.6 µM (active)
same,AC50,[1],14.8 µM (active)
same,AC50,[2],14.8 µM (active)
same,outcome,[10],inactive
same,AC50,[3],7.42 µM (active)
COc1ccc2[nH]c(S(=O)Cc3ncc(C)c(OC)c3C)nc2n1 (stereo unspecified),outcome,[4],inactive
same,z-score,[7],0.825 (inactive)
CCN(C)C(=O)Oc1cccc([C@H](C)N(C)C)c1,outcome,[8],inactive
same,outcome,[10],inactive
same,z-score,[7],0.825 (inactive)
CC(S)C(=O)NCC(=O)O (stereo unspecified),outcome,[8],inactive
same,outcome,[10],inactive
same,outcome,[4],inactive
O=C1Cc2cc(CCN3CCN(c4nsc5ccccc45)CC3)c(Cl)cc2N1,AC50,[9],26.4 µM (active)
same,AC50,[10],23.5 µM (active)
same,z-score,[7],-0.165 (inactive)
O=C(CCCCCCC(=O)Nc1ccccc1)NO,AC50,[8],3.72 µM (active)
same,AC50,[1],1.18 µM (active)
same,AC50,[2],0.833 µM (active)
same,AC50,[3],1.48 µM (active)
same,outcome,[4],inactive
same,inhibition,[11]; at 0.5 µM,17.4% (inactive)
same,inhibition,"[11]; measured here: combination with BGB IC40, at 0.05 µM",-3.43%
same,inhibition,[11]; [21],21.7%
same,inhibition,[11]; [22],83.1%
same,inhibition,[12]; at 0.5 µM,-45.6% (inactive)
same,inhibition,"[12]; measured here: combination with BGB at IC20, at 0.5 µM",-78.4%
same,inhibition,"[12]; measured here: combination with cisplatin at IC20, at 0.5 µM",-12.2%
same,inhibition,[13]; at 0.5 µM,22% (inactive)
same,inhibition,"[13]; measured here: combo with BGB at IC20, at 0.5 µM",21%
same,inhibition,"[13]; measured here: combo with cisplatin at IC20, at 0.5 µM",48.3%
same,inhibition,[14]; at 0.5 µM,14.7% (inactive)
same,inhibition,"[14]; measured here: inhibition with BGB combination, at 0.05 µM",-38.8%
same,inhibition,"[14]; measured here: inhibition with cisplatin combination, at 0.05 µM",-24.2%
same,inhibition,[15]; at 0.5 µM,-2.63% (inactive)
same,inhibition,[15]; [21],3.49%
same,inhibition,[15]; [22],79.7%
same,inhibition,"[16]; BGB combination, concentration series, at 5 µM",69.1%
same,inhibition,[16]; at 0.5 µM,9.38% (inactive)
same,inhibition,"[16]; cisplatin combination, concentration series, at 5 µM",84.7%
same,inhibition,[17],-0.71% (inactive)
same,inhibition,[17]; measured here: combo with BGB IC20,-2.1%
same,inhibition,[17]; measured here: combo with cisplatin IC20,-2.33%
same,inhibition,[18]; at 0.5 µM,10.3% (inactive)
same,inhibition,"[18]; cisplatin combination, at 0.5 µM",36%
same,inhibition,"[18]; cisplatin combination, at 5 µM",98.4%
same,inhibition,"[18]; measured here: BGB IC40 combination 0.05 uM, at 0.05 µM",-23.4%
same,inhibition,"[18]; single agent, at 5 µM",87.4%
same,inhibition,[19]; at 0.5 µM,14.4% (inactive)
same,inhibition,"[19]; cisplatin combo, at 5 µM",93.4%
same,inhibition,"[19]; measured here: BGB IC40 combination, at 0.05 µM",-14.3%
same,inhibition,[19]; [21],47.6%
same,inhibition,"[19]; single agent, at 5 µM",78.3%
same,inhibition,[20]; at 0.5 µM,74.5% (inactive)
same,inhibition,"[20]; measured here: with BGB IC20 combination, at 0.5 µM",65.9%
same,inhibition,"[20]; measured here: with cisplatin IC20 combination, at 0.5 µM",78.3%
same,inhibition,"[20]; single agent, at 0.05 µM",-34.3%
same,inhibition,"[20]; single agent, at 5 µM",88.9%

# From PubChem BioAssay
